Source: PubChem BioAssay
Values without a mark were called inactive. For some assays here: Results with a measured potency or affinity are listed apart. Activity calls are given as the source filed them. Unless noted, no rule for the calls is given here.

Assays:
[1] = antimalarial activity against Dd2 strain (AID 2302;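 active = growth inhibition above 50% at the single 2 µM test dose, taken to imply half-maximal potency below 2 µM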;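 also: 0% = DMSO untreated growth and 100% = chloroquine plus artemisinin killed control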); details: P. falciparum Dd2 in RBCs, LDH growth readout, 72 h; at 2 µM; stronger effect = higher value
[2] = HepG2 cytotoxicity, primary screen, cytotoxicity control for P. falciparum antimalarial project, cell-based, ATP luminescence (AID 2303;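 active = inhibition above 50%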;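 also: 0% = DMSO wells and 100% = digitonin-killed cells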); details: HepG2 viability, 24-48 h, at 10 µM, stronger effect = higher value
[3] = target: L-lactate dehydrogenase (Plasmodium falciparum (isolate CDC / Honduras)) (UniProt Q27743); assay: PfLDH activity inhibition – cell lysate, 3D7 strain, counter-screen for P. falciparum growth inhibition project (AID 2304);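 also: 0% = vehicle and 100% = reference inhibitor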; details: P. falciparum 3D7 crude extract, LDH APAD/NBT absorbance; at 2 µM; stronger effect = higher value
L-lactate dehydrogenase (Plasmodium falciparum (isolate CDC / Honduras)), sequence (Q27743 whole entry, looked up): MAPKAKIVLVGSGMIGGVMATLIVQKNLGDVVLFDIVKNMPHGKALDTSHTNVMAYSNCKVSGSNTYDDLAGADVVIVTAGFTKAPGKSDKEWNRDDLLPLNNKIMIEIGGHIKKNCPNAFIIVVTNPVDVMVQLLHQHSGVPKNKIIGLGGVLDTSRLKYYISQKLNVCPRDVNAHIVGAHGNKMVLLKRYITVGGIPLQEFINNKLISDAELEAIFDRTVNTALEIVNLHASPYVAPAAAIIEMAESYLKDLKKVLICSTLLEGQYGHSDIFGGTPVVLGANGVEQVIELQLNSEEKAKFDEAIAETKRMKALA

[4] = inhibition of 3D7 malaria parasite growth – strain 3D7 (AID 2306);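 also: 0% = DMSO wells and 100% = chloroquine plus artemisinin control wells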; details: P. falciparum 3D7 erythrocytic growth, LDH absorbance, 72 h; at 2 µM; stronger effect = higher value
[5] = target: Calcium-dependent protein kinase 1 (Plasmodium falciparum (isolate 3D7)) (UniProt P62344); assay: PfCDPK1 kinase inhibitors, biochemical, TCAMS library (AID 1159585; cut-off not given, nearly all actives have IC50 up to about 0.98 µM;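 also: inhibitors leave more ATP so luminescence rises with inhibition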); details: recombinant PfCDPK1, Kinase-Glo ATP depletion luminescence
Calcium-dependent protein kinase 1 (Plasmodium falciparum (isolate 3D7)), sequence (P62344 whole entry, looked up): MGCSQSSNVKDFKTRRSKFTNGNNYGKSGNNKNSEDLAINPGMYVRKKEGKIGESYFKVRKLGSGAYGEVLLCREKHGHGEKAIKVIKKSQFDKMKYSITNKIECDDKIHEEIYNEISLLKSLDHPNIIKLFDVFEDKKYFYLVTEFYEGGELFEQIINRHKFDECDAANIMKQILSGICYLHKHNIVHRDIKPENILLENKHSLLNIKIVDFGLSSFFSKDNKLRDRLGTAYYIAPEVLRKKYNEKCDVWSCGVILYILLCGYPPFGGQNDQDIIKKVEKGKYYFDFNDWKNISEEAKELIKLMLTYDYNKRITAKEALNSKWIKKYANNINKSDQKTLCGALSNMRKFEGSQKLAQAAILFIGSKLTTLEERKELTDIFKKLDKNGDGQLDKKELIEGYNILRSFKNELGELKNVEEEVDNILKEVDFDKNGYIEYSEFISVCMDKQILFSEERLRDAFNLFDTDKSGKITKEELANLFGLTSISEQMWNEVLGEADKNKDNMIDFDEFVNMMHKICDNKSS

[6] = target: Plasmodium falciparum protein kinase 6 (PK6, PF3D7_1337100) (UniProt Q8IDW1); assay: PfPK6 kinase inhibitors, biochemical, TCAMS library (AID 1159586); details: recombinant PfPK6, Kinase-Glo ATP depletion luminescence
Plasmodium falciparum protein kinase 6 (PK6, PF3D7_1337100), sequence (Q8IDW1 1-305): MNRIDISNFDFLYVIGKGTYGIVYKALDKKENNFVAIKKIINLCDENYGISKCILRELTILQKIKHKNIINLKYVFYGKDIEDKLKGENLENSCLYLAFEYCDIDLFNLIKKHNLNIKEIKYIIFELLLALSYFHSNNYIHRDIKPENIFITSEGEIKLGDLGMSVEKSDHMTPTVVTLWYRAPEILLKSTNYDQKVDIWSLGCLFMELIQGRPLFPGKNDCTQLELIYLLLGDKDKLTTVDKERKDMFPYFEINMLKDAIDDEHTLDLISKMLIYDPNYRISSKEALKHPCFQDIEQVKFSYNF

[7] = target: Protein kinase 7 (PK7), Plasmodium falciparum 3D7 (PF3D7_0213400) (UniProt Q7YTF7); assay: inhibition of Plasmodium PK7 catalytic activity – biochemical, TCAMS antimalarial set, Kinase-Glo luminescence (AID 1159587); details: recombinant PfPK7, Kinase-Glo ATP depletion luminescence
Protein kinase 7 (PK7), Plasmodium falciparum 3D7 (PF3D7_0213400), sequence (Q7YTF7 1-343): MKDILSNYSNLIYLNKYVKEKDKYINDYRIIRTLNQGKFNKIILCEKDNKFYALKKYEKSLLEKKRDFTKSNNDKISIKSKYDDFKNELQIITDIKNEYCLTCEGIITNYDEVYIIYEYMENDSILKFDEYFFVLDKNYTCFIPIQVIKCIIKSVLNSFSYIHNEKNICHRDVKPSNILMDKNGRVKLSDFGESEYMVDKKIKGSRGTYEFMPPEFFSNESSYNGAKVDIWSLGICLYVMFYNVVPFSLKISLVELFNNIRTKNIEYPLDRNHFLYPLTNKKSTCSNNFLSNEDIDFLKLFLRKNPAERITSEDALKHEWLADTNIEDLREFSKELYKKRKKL

[8] = target: Calcium-dependent protein kinase 4 (Plasmodium falciparum (isolate 3D7)) (UniProt Q8IBS5); assay: PfCDPK4 kinase inhibitors, biochemical, TCAMS library (AID 1159588; cut-off not given, nearly all actives have IC50 up to about 0.91 µM); details: recombinant PfCDPK4, Kinase-Glo ATP depletion luminescence
Calcium-dependent protein kinase 4 (Plasmodium falciparum (isolate 3D7)), sequence (Q8IBS5 whole entry, looked up): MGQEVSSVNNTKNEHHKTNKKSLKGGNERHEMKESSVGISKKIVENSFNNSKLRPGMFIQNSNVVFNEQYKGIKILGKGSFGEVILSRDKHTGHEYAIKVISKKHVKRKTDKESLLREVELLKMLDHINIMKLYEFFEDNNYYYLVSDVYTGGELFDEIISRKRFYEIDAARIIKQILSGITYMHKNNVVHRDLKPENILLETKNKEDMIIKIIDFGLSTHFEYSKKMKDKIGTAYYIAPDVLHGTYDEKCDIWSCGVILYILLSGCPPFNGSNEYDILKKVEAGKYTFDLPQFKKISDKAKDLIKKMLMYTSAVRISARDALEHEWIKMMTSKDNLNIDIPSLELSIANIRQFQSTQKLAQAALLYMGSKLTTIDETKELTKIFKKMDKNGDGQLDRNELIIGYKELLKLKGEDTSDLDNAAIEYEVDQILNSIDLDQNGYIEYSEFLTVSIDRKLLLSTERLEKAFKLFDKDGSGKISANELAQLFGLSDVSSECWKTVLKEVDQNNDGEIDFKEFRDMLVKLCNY

SMILES	growth inhibition [1]	inhibition [2]	inhibition [3]	growth inhibition [4]	outcome [5]	outcome [6]	outcome [7]	outcome [8]
O=C(Nc1cccc(-c2cccc(-c3nc4ccc(F)cc4[nH]3)c2)c1)Nc1ccc2c(c1)OCO2	49%	30%	-4%	101% (active)	inactive	inactive	inactive	inactive
CC(C)(C)OC(=O)NCc1ccc(Nc2nnc(-c3cccc(OCC(=O)NCc4cc(C(F)(F)F)cc(C(F)(F)F)c4)c3)o2)cc1	19%	32%	1%	90% (active)	inactive	inactive	inactive	inactive
COc1nc2c(CCN3CC[C@H](NCc4cc(C#N)c5c(c4)CCO5)[C@H](O)C3)ccnc2cc1F	71% (active)	31%	-9%	99% (active)	inactive	inactive	inactive	inactive
CCOC(=O)NC1=NC(C)(C)N(OCCCOc2cc(Cl)c(Cl)cc2Cl)C(NC(=O)OCC)=N1	97% (active)	63% (active)	5%	91% (active)	inactive	inactive	inactive	inactive
CN1CCC(N2CCN(Cc3ccc(-c4cccc(-c5nc6ccccc6[nH]5)c4)cc3)CC2)CC1	100% (active)	48%	-1%	99% (active)	inactive	inactive	inactive	inactive
COc1ccccc1CCNc1nc(C)cc(N[C@@H](Cc2ccccc2)C(=O)NCCOc2ccccc2)n1	76% (active)	20%	4%	101% (active)	inactive	inactive	inactive	inactive
c1ccc(Oc2ccc(Nc3ccnc4cc(-c5csc(CNCCN6CCOCC6)n5)ccc34)cc2)cc1	99% (active)	-1%	0%	101% (active)	inactive	inactive	inactive	inactive
O=C(Cn1c(CCc2cccc(F)c2F)cc(=O)c2cccnc21)N(CCn1ccnc1)Cc1ccc(-c2ccc(C(F)(F)F)cc2)cc1	62% (active)	39%	0%	99% (active)	inactive	inactive	inactive	inactive
Cc1ccc2nc(-c3ccc(C=CC(=O)NC4CCN(Cc5ccccc5)CC4)cc3)[nH]c2c1	92% (active)	9%	-1%	101% (active)	inactive	inactive	inactive	inactive
CCCCCOc1ccc(C(O)C(CCC(CN2CCCCCC2)C(O)c2ccc(OCCCCC)cc2)CN2CCCCCC2)cc1 (stereo not given)	93% (active)	99% (active)	0%	99% (active)	inactive	inactive	inactive	inactive
CNc1nc(NN=Cc2cc3c(cc2[N+](=O)[O-])OCO3)nc(Nc2cccc(C(F)(F)F)c2)n1	60% (active)	-1%	2%	101% (active)	inactive	inactive	inactive	inactive
CCOc1ccc(N2C(N)=NC(N)=NC2(C)C)cc1	-2%	10%	0%	95% (active)	inactive	inactive	inactive	inactive
Cc1ccc(O)c(-c2cc(C(=O)Nc3ccc(S(=O)(=O)N4CCCCCC4)cc3)[nH]n2)c1	80% (active)	25%	4%	100% (active)	inactive	inactive	inactive	inactive
CC[C@H](C)CNC(=O)c1cccc(-c2cccc(CN3CCC(N4CCCC4)CC3)c2)n1	86% (active)	9%	1%	101% (active)	inactive	inactive	inactive	inactive
Cn1c(NC(=O)C2CCCN(C(=O)c3ccc(O)c(-c4ccc(Cl)c(Cl)c4)c3)C2)nc2ccccc21 (stereo not given)	99% (active)	0%	-3%	98% (active)	inactive	inactive	inactive	inactive
O=C(/C=C/c1ccc(Cl)c(Cl)c1)NCCCCCN1CCN(C(=O)Nc2cccc(F)c2)CC1	1%	12%	-1%	91% (active)	inactive	inactive	inactive	inactive
CN(CCN)Cc1cccc(-c2ccc(-c3nc4ccc(C(F)(F)F)cc4[nH]3)s2)c1	92% (active)	27%	5%	100% (active)	inactive	inactive	inactive	inactive
Cc1c(NCCCNCc2cc(Cl)cc(Cl)c2Cl)[nH]c2ccccc2c1=O	86% (active)	35%	-2%	101% (active)	inactive	inactive	inactive	inactive
O=C(Nc1cc(C(F)(F)F)cc(C(F)(F)F)c1)c1cccc([N+](=O)[O-])c1	15%	23%	-2%	93% (active)	inactive	inactive	inactive	inactive
Cc1ccc(/C=C/C(=O)N2CCC(CCN3CCC(c4c[nH]c5ccccc45)CC3)CC2)cc1C	5%	50% (active)	-2%	94% (active)	inactive	inactive	inactive	inactive

SMILES	growth inhibition [1]	inhibition [2]	inhibition [3]	growth inhibition [4]	outcome [5]	outcome [6]	outcome [7]	outcome [8]
CCCCCn1c(Sc2ccc(C#N)c([N+](=O)[O-])c2)nnc1-c1cccs1	38%	19%	-1%	91% (active)	inactive	inactive	inactive	inactive
COc1cc2ccccc2cc1OCCCN1CCN(CC(c2ccc(F)cc2)N2CCN(C(C)C)CC2)CC1 (stereo not given)	92% (active)	72% (active)	-3%	100% (active)	inactive	inactive	inactive	inactive
Fc1ccc2nc(-c3cccc(-c4cccc(CNCc5ccccc5)c4)c3)[nH]c2c1	52% (active)	24%	-9%	102% (active)	inactive	inactive	inactive	inactive
O=C(Nc1cccc(CN2CCCN(Cc3ccsc3)CC2)c1)c1ccc(Cl)c(Cl)c1	20%	36%	4%	98% (active)	inactive	inactive	inactive	inactive
Fc1cccc(COc2ccc(Nc3ncnc4sc(C#C[C@H]5CC[C@H](CNCC(F)(F)F)N5)cc34)cc2Cl)c1	51% (active)	10%	-4%	100% (active)	inactive	inactive	inactive	inactive
CCc1cc2c(=O)c(-c3nc(C)cs3)c([C@H](N)Cc3ccc(O)cc3)oc2cc1O	19%	11%	1%	101% (active)	inactive	inactive	inactive	inactive
CC(CCCC(=O)Nc1ccc(CC(C)NCCc2cccc(Cl)c2)cc1)NCCc1cccc(Cl)c1 (stereo not given)	14%	98% (active)	-3%	101% (active)	inactive	inactive	inactive	inactive
Cc1ncccc1-c1cccc2c(NC(=O)Nc3ccc4nccc(N5CCN(C)CC5)c4c3)cccc12	96% (active)	19%	-6%	101% (active)	inactive	inactive	inactive	inactive
O=C(/C=C/c1ccc(Cl)c(Cl)c1)N1CCC(CCN2CCC(c3c[nH]c4ccncc34)CC2)CC1	70% (active)	13%	2%	101% (active)	inactive	inactive	inactive	inactive
Cc1ccc(NC(=O)c2ccc(CN3CCCN(Cc4cccc(O)c4)CC3)cc2)cc1F	31%	48%	-2%	97% (active)	inactive	inactive	inactive	inactive
CN1CCC(C(=O)Nc2ccc(-c3ccc(-c4nc5ccccc5[nH]4)s3)cc2)CC1	22%	30%	3%	99% (active)	inactive	inactive	inactive	inactive
Cc1cc(Cl)c(S(=O)(=O)N2CCc3ccccc32)cc1OCC(=O)NC1CCCCC1	93% (active)	28%	-3%	101% (active)	inactive	inactive	inactive	inactive
c1ccc(-c2nc3ccccc3[nH]2)c(Nc2ccnc3cc(-c4nccs4)ccc23)c1	98% (active)	-4%	3%	101% (active)	inactive	inactive	inactive	inactive
CCCCCCN1CCC(NCc2ccc(C(F)(F)F)cc2)CC1	47%	11%	-2%	100% (active)	inactive	inactive	inactive	inactive
COc1cc(NC(=O)/C=C/c2cc(F)cc(F)c2F)cc(OCCN2CCN(CCN3CCOCC3)CC2)c1	94% (active)	21%	0%	102% (active)	inactive	inactive	inactive	inactive
CCN(CC)Cc1cc(Nc2c3ccc(Cl)cc3nc3cccc(OC)c23)ccc1O	98% (active)	8%	-3%	101% (active)	inactive	inactive	inactive	inactive
CCc1ccc(-n2c(=O)c3cccnc3n2CC(=O)NC2CCCC2)cc1	27%	-1%	-7%	98% (active)	inactive	inactive	inactive	inactive
O=C(C1CCN(c2nnnn2-c2ccccc2)CC1)N1CCc2ccccc2C1	97% (active)	-7%	-9%	97% (active)	inactive	inactive	inactive	inactive
Cc1cc(O)c(CNC2CCCCC2)cc1C	95% (active)	6%	-2%	95% (active)	inactive	inactive	inactive	inactive
c1ccc(-c2cc(NCCCCNc3cc(-c4ccccc4)nc4ccccc34)c3ccccc3n2)cc1	97% (active)	70% (active)	0%	102% (active)	inactive	inactive	inactive	inactive
